In the OligoGym collection:

Biological target: NPC1L1
Test: pooled miR-30 sensor sort-seq; sequence = guide strand
Details: shRNA
Also: reference of the scale not given here.

Row | Sequence | sensor-assay potency score (higher = more potent)
1 | TTGTTGGGCAAGAAGTTGCTGA | -0.757
2 | TAAAACACATTGGTGATCGTGT | 0.009
3 | TTGGAGTCCACCATCACTCGGC | 0.203
4 | TTGGAGAGTGTCATGAGGCTTC | -0.0939
5 | TTGTGTAAGGCTCACTCTGGGC | -1.01
6 | TTGATCTCGTCTTCCAGAGAGC | -1.19
7 | TTGGTGATCGACAGACTCGCTT | 0.12
8 | TTATGGAACTGCTCCACCGAGG | -0.788
9 | TTGTCAGCTGTGGAGACTCGGG | -1.23
10 | TTGTGATAGGCCATGAACCTGG | -0.611
11 | TTGATAGAACCTTCAAAGCTGT | -0.451
12 | TTGGGGTCCACCATCTTGCTTT | -0.775

Biological target: NPEPL1
Test: as above
Details: shRNA

Row | Sequence | sensor-assay potency score (higher = more potent)
13 | TCGCAGACCATCACAATGCAGC | -1.2
14 | TTGCAAGCATAGGACACGCCAT | -0.766
15 | TAGAGGGGACAGCTGTCCGTGG | -0.837
16 | TCGGTGTTCATCTCATTGCAGG | -1.16
17 | TTGTCTTTGAAACCCTGCTTGA | -0.575
18 | TCGCTCACCAGCATGCACCGGT | -0.443
19 | TTCATGTCCGCCACAGCTGAGG | -1.03
20 | TTCGCTAAGCACTGCAATGTGG | -0.589
21 | TTGATTTCCACCGTCTTCCCTG | -0.0975

Biological target: NPR1
Test: as above
Details: shRNA

Row | Sequence | sensor-assay potency score (higher = more potent)
22 | TTAGACTCCATTCTTGAGGCTG | 0.316
23 | ATACTCGTCCTTGACACCGAAG | -1.26
24 | TCATTGGTGAGTGAGTACCGGA | -1.01
25 | TTCTCCAGCTGCATCTTCCTGT | -0.0836
26 | TTCGGTTCCACATCCGCTGAGT | 0.0187
27 | TTGTAGTTCAGTACAACCCTGA | 0.392
28 | TAGACTCCATTCTTGAGGCTGT | 0.414
29 | TTCCTGTATATGAAGAAGGAGA | -1.29
30 | TTTCGTGTCAGCTCAATGCGTT | 0.0994
31 | TATAATATGCTGTCTTGGCAAA | -1.35
32 | TTGTCCAGGATGTTGCTGCTGT | -0.0226

Biological target: NPSR1
Test: as above
Details: shRNA

Row | Sequence | sensor-assay potency score (higher = more potent)
33 | TTTTAATCCAAATAGTTCGGAT | -0.423
34 | TAGAGCAGCACAACCTGCAAAT | -0.941
35 | TTCTTCTTTCTCCTCCATGTGG | -0.829
36 | TTTGCCTTTGAGATGAGTCCTC | 0.0754
37 | TTAAAGGAGTAGTAGAAGGAAC | -1.01
38 | TTTGAGATGAGTCCTCGGTTAT | -1.18
39 | TTGCTTTTAATCCAAATAGTTC | -1.33
